High-throughput results: PubChem BioAssay, National Center for Advancing Translational Sciences (NCATS)
S2 tox: Viability Counterscreen for Primary qHTS for Inhibitors of ATXN expression. S2 cells (HEK-293 line with an ATXN2-luciferase reporter) viability, CellTiter-Fluor protease fluorescence, 24 h. Potency, µM (series often up to 56.7 µM), usual class: cytotoxic. 400,000 tested, 0.49% active; also: nearly all actives have a fitted effect of over 40% in size
TGFb inhibitor: qHTS for Inhibitors of TGF-b; HepG2 CAGA-GFP TGF-b/SMAD3 reporter, GFP fluorescence, 18 h; TGF-beta stimulated, 500 pg/mL final; Potency, µM (doses to about 46.1 µM), for inactives: at the top dose activity, negative = inhibition, hits mostly inhibitors; 410,000 tested, 1.2% active; AID 588855, 2011; also: % is scaled to controls: 0 for no effect and ±100 for the full control effect; nearly all actives have a fitted effect of over 65% in size
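HEPG2 CAGA-GFP reporter cells (1000/well, DMEM with 1% FBS) received compounds, then recombinant TGF-beta at 500 pg/mL final for 18 hours at 37 degrees C. Per-cell GFP summed per well was normalised to unstimulated and stimulated DMSO controls before curve fitting.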
Gal4-VP16 FLuc: VP16 counterscreen qHTS for inhibitors of ROR gamma transcriptional activity | AID 2546, 2010 | Potency, µM (series often up to 53.6 µM), inactives show at the highest dose activity, negative = inhibition, actives largely listed as inhibitors | Drosophila S2 Gal4-VP16 UAS-luciferase, luminescence, 20 h | 310,000 tested, 3.5% active;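 also: Gal4-VP16 expression switched on by copper sulfate through the metallothionein promoter; % is scaled to controls: 0 for no effect and ±100 for the full control effect; nearly all actives have a fitted effect of over 50% in size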
HepG2 viability: qHTS for Inhibitors of TGF-b: Cytotox Counterscreen; Potency, µM (doses to about 46.1 µM), inactives show top-dose activity change, negative = cytotoxicity, actives largely listed as cytotoxic; HepG2 CAGA-GFP viability, ATP luminescence, 18 h; 410,000 tested, 0.76% active
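HepG2 CAGA-GFP cells (1000/well, DMEM with 1% FBS) received compound, then TGF-beta at 500 pg/mL final, and were incubated 18 hours at 37 degrees C. Viability was read by CellTiter-Glo luminescence. Media-only wells were set as complete cell-killing and DMSO as no toxicity.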
RORgamma inh: qHTS for inhibitors of ROR gamma transcriptional activity | Nuclear receptor ROR-gamma (Mus musculus), P51450 | Drosophila S2 Gal4-RORgamma UAS-luciferase reporter, 20 h | Potency, µM (highest dose often 53.6 µM), for the others: top-dose activity change, negative = inhibition, usual class: inhibitors | 310,000 tested, 5.4% active | AID 2551, 2010; also: % is scaled to controls: 0 for no effect and ±100 for the full control effect; nearly all actives have a fitted effect of over 60% in size
Target sequence (P51450 whole entry, looked up, the tested form may be a part): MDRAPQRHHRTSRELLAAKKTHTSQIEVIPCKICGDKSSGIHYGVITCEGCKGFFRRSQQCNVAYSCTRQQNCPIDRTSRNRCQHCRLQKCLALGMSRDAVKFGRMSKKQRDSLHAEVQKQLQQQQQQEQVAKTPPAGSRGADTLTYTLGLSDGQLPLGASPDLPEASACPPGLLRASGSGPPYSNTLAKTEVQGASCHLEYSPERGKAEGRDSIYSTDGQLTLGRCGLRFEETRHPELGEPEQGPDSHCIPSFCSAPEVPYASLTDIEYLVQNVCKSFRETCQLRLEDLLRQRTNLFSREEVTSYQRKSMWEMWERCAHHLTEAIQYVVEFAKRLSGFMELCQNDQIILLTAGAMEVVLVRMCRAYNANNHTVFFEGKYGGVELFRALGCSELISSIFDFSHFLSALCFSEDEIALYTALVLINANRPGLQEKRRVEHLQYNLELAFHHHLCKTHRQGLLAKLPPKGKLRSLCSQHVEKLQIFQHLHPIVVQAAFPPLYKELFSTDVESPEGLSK
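Drosophila Schneider cells stably carrying a metallothionein-driven Gal4 DBD–ROR gamma fusion and a UAS-Photinus luciferase reporter were exposed to compound for 1 hr, then induced with copper sulfate (700 uM final) for 20 hr at ambient temperature before luminescence reading.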
ATXN2 expr inh: Primary qHTS for Inhibitors of ATXN expression | Potency, µM (top dose mostly 57 µM), inactives show top-dose activity change, negative = inhibition, hits mostly inhibitors | HEK-293 ATXN2-luciferase reporter, luminescence, 24 h | 360,000 tested, 0.72% active; also: % is scaled to controls: 0 for no effect and ±100 for the full control effect; nearly all actives have a fitted effect of over 55% in size
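ATXN2-luciferase reporter cells (luciferase flanked by upstream and downstream ATXN2 gene portions) were treated 24 h at 37 °C with compounds at up to 57 uM. SteadyGlo luminescence gave expression; GF-AFC fluorescence gave viability.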
Starred values were filed as active, the others as inactive; i = inactive; ? = inconclusive; nt = no result shown; [ ] = another dose, or the depositor's remark. Hits are enriched below; roughly 6.3% of the tested compounds scored in any of these assays. Calls follow the shape of the dose curve; as a rule, active = well fitted curve in the direction sought with a large enough effect; inconclusive = small, poorly fitted or top-dose-only effect, or another doubt; inactive = no such curve, though single readings can be large; an effect the other way counts as inactive or inconclusive. Potency is read from the fitted curve at half-maximal effect.

SMILES	S2 tox	TGFb inhibitor	Gal4-VP16 FLuc	HepG2 viability	RORgamma inh	ATXN2 expr inh
Cc1ccn2c(Cc3ccccc3)c(-c3ccc(Br)cc3)nc2c1	14µM*	9%	nt	-2%	nt	0%
COc1ccc(NC(=O)C(=O)N2N=C(C(C)C)CC2(O)C(F)(F)F)cc1 (stereo not drawn)	i	-6%	?	9%	7.9µM*	-2%
COc1cc(NC(=S)Nc2ccc(OC(F)F)cc2)cc(OC)c1	i	0%	?	-3%	10µM*	-17%
O=C(Nc1nnc(S(=O)(=O)N2CCN(c3ccc(F)cc3)CC2)s1)c1ccccc1	i	6%	-6%	-4%	?	14%
Cc1ccc(/C=N/n2c(COc3ccccc3)n[nH]c2=S)cc1	i	-12%	?	-16%	3.2µM*	15%
CCOc1ccc(NC(=O)CSC2=Nc3ccccc3C3=NC(CCC(=O)NCc4cccs4)C(=O)N23)cc1 (stereo not drawn)	nt	41%	nt	-3%	nt	nt
Cc1ccc(NC(=S)NC(=O)C2CCC2)cc1C	i	-13%	2.8µM*	-6%	2.2µM*	60%
Cc1csc(NC(=O)CSc2nnc(-c3ccc(S(=O)(=O)N4CCCC4)cc3)o2)n1	i	-14%	-28%	-28%	13µM*	-7%
CC(C)(C)c1ccc(/C=C(\c2nc3ccccc3[nH]2)S(=O)(=O)c2ccccc2)cc1	20µM*	16µM*	nt	-51%	nt	16µM*
CC(C)(C)S(=O)N1Cc2cc(CO)ccc2[C@H]1CCO (stereo partly drawn)	i	11%	nt	-1%	nt	9%
CC(C)NC(=O)N1CC2(CCN(C(=O)c3cccn3C)CC2)C1	nt	nt	-6%	nt	-12%	nt
CCNC(=S)NCc1ccco1	i	2%	-3%	0%	-15%	7%
CC1CC(NNC(=O)c2ccccc2)=Nc2ccccc2N1C (stereo not drawn)	i	-7%	5µM*	11%	1.8µM*	-1%
CCc1ccccc1NC(=O)C(CC)Sc1nc2cc3c(cc2c(=O)n1Cc1ccco1)OCO3 (stereo not drawn)	18µM*	6%	7%	-6%	-12%	16µM*
CC(C)N(Cc1nccn1C)C(=O)c1cc(COc2ccc3ncccc3c2)on1	i	-14%	?	-3%	-67%	-21%
CCCCC(=O)NC(c1ccc([N+](=O)[O-])cc1)c1c(O)ccc2ccccc12 (stereo not drawn)	?	?	?	-48%	?	?
CCN(CC)CC(=O)Nc1c(C)cccc1C(=O)OC	i	nt	nt	nt	nt	2%
Cc1cc(C)cc(-n2c(C)cc(/C=N/NC(=O)CSc3ncccn3)c2C)c1	i	0%	-14%	-4%	?	-36%
Clc1ccc(C(Cn2ccnc2)OCc2ccc(Sc3ccccc3)cc2)c(Cl)c1 (stereo not drawn)	i	nt	nt	nt	nt	?
COC(=O)C1CCN(Cc2ccc3c(c2)CN(C(=O)c2ncc(C)[nH]2)CCO3)CC1	i	nt	nt	nt	nt	nt
Cc1cccc(C(=O)NC(=S)NNC(=O)COc2ccc(Cl)cc2)c1	i	-10%	?	-14%	4µM*	-21%
CC(C)=CCc1cc([C@@H]2CC(=O)c3ccc(O)c(CC=C(C)C)c3O2)ccc1O	?	13µM*	nt	-68%	nt	?
S=c1nc2ccccc2c2nc(-c3ccccc3Br)[nH]n12	?	0%	2.2µM*	-3%	0.45µM*	25µM*
C/C(=N\NC(=S)NC1CCCCC1)c1ccc(Cl)c(Cl)c1	i	-15%	2.8µM*	1%	1.4µM*	9%
Cc1ccc(NC(=O)C2CCN(S(=O)(=O)c3ccc(N4CCCC4=O)cc3)CC2)cc1Cl	i	?	3.2µM*	-17%	?	?
SMILES	S2 tox	TGFb inhibitor	Gal4-VP16 FLuc	HepG2 viability	RORgamma inh	ATXN2 expr inh
O=C1C2C3C=CC(O3)C2C(=O)N1N=Cc1cccc2ccccc12 (stereo not drawn)	i	20%	nt	3%	nt	71%
COc1ccc(C(=O)Nc2cc(C(C)=O)c(C)oc2=O)cc1	i	1%	?	-19%	11µM*	35%
O=C(NC(=S)N1CCN(c2ccc(O)cc2)CC1)c1ccco1	i	11%	nt	2%	nt	-11%
Cc1ccc(OC(F)F)c(NC(=O)Nc2cccc(C(F)(F)F)c2)c1	?	?	6.3µM*	-96%	5µM*	?
Cc1cc(NC(=O)c2cc(-c3ccccc3)on2)no1	?	-1%	-1%	-7%	22%	-4%
c1ccc(-c2noc(-c3cccc4ccccc34)n2)nc1	i	-4%	10µM*	-28%	?	25%
COc1ccc(/C=C/C(=O)Nc2ccccc2C(=O)O)cc1OC	i	-5%	7.9µM*	-18%	3.5µM*	?
C/C=C(\NNC(C)=O)c1ccc(O)cc1	nt	1%	nt	-4%	nt	nt
O=C(N/N=C/C=C/c1ccco1)c1cccnc1	i	0%	12%	-21%	-7%	0%
CCOC(=O)c1c(NC(=S)Nc2ccccc2)sc2c1CC(C)(C)SC2	i	-19%	4µM*	11%	2.8µM*	-6%
COc1cc(OC)cc(C(=O)NC(=S)NCc2ccco2)c1	i	11%	11µM*	-24%	5µM*	-9%
CC(=O)N1CCN(Cc2cc(=O)n3cc(Cl)c(C)c(Cl)c3n2)CC1	i	3%	-4%	11%	-4%	-6%
CCOC(=O)CN(C)C(=O)c1cnn(-c2ncc3c(n2)-c2ccccc2CCC3)c1C	i	nt	nt	nt	nt	nt
Cc1ccc2nsnc2c1S(=O)(=O)Nc1cccc2cccnc12	nt	nt	0.63µM*	nt	1.1µM*	nt
CCN(CC)CC(=O)Nc1ccc(-c2nc3cc(NC(=O)CN(CC)CC)ccc3o2)cc1	i	8%	14%	-28%	7%	-4%
COc1cccc(/C(C)=N/NC(=O)c2ccc(N(C)C)cc2)c1	i	-1%	3%	-14%	?	8%
Cc1ccnc(Nc2nc(-c3ccc(O)cc3O)cs2)c1	?	11µM*	2.2µM*	11µM*	0.71µM*	-34%
Fc1ccc(Sc2nc(-c3ccccc3)nnc2C(F)(F)F)cc1	?	?	7.1µM*	-91%	5.6µM*	?
Cc1cc(C)nc(SC2CC(=O)N(c3ccc(Cl)cc3)C2=O)n1 (stereo not drawn)	i	-1%	-86%	-6%	14µM*	-24%
Cc1cc(C(C)(C)C)oc1C(=O)N(CC(=O)NC1CCCC1)c1ccc(F)cc1	i	?	-12%[0.365 µM]	-30%	6%	-21%
O=[N+]([O-])c1ccc(O)c(-c2nn[nH]n2)c1	i	10%	-24%	-32%	10µM*	65%
CCOC(=O)c1ccc(NC(=O)c2nc[nH]c2C(=O)NC)cc1	i	-2%	-28%	-1%	10µM*	13%
COc1ccccc1C=NNC(=O)NN=Cc1ccccc1OC	i	5%	nt	-4%	nt	15%
Cc1ccccc1C(=O)NCC(=O)c1ccccc1	i	8%	nt	-5%	nt	nt
